“And” between values parts separate entries of the source, which are not always exact repeats. Identical values can stand only once. Among all 16,000 compounds or so, about 5,800 (36%) were called active. About 23% were inconclusive and are not listed. The list shows a part of the results. Values without a mark were called inactive. Calls follow the shape of the dose curve; as a rule, active = well fitted curve in the direction sought with a large enough effect; inconclusive = small, poorly fitted or top-dose-only effect, or effect the other way; inactive = no such curve, though single readings can be large or run the other way.

Usually AC50 stands for the concentration giving half of the maximal activity seen.
% is scaled to controls: 0 for no effect and ±100 for the full control effect.

Sequence of Cytochrome P450 2C19 (Homo sapiens) (P33261 whole entry, looked up): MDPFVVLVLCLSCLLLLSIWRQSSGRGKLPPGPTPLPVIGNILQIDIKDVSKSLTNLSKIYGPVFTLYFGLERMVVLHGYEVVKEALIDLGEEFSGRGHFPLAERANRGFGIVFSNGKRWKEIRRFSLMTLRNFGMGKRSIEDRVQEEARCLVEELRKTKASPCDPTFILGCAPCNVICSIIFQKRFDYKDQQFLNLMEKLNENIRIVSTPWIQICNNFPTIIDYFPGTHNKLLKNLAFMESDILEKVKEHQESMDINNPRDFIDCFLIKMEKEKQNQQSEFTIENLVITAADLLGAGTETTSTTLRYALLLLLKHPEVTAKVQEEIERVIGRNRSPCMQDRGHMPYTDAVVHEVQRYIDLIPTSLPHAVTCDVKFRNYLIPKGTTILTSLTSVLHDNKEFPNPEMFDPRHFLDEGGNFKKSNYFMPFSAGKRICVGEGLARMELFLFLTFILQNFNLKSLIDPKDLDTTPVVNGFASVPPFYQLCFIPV

The assay has as its target Cytochrome P450 2C19 (Homo sapiens) (UniProt P33261). The experiment in a line: Cytochrome panel assay with activity outcomes. The following applies: recombinant CYP, pro-luciferin dealkylation, luminescence, p450-cyp2c19; series mostly up to 57.1 µM; activity, negative = inhibition: at the top concentration.
For `c1ccc(Oc2cc(-c3ccccc3)ncn2)cc1`, the AC50 is 2.51 µM (active).

Consider `CC(=O)N1CCC2(CC1)CN(C(=O)Nc1cccc(C#N)c1)C2`, for which the “activity, negative = inhibition” value is 7.13%.

`Cc1cc2c(nc1C)CCCCN2C[C@H](C)O/N=C\[C@@H](C)[C@H](OCc1ccccc1)C(C)C`: the activity, negative = inhibition was -20.8% [at 11.4 µM].

`COc1ccccc1CNCc1cccs1`: the AC50 is 8.91 µM (active).

As for `CN(Cc1cc(Br)cc(Br)c1O)Cc1c(O)ccc2ccccc12`, the AC50 is 0.501 µM (active).

As to `CN1CCN(c2ncc3nc(-c4cc(F)cc(F)c4)c(=O)n(C)c3n2)CC1`, the “activity, negative = inhibition” value is -2.58%.

For the compound `COc1ccc(/C(O)=C2/C(=O)C(=O)N(CCN3CCOCC3)C2c2ccc(C)cc2)cc1` (stereo not given), the “activity, negative = inhibition” value was -8.32%.

With `COCC(=O)N1CCC2(CC1)CCN(C(=O)Nc1ccc(OC)cc1)CC2`, the “activity, negative = inhibition” value was -5.31%.

Take `CC(C)OC(=O)c1nnn(-c2nonc2N)c1CSc1ccccn1`: the AC50 was 0.251 µM (active).

In the case of `O=C(O)CCc1ccc(-c2ccc(Cl)cc2)n1CCC(=O)O`, the “activity, negative = inhibition” value is -23.8%.

In the case of `CSc1nncc(-c2ccc(F)c(F)c2)n1`, the AC50 is 11.2 µM (active).

Take `NC1=C2NC=N[C@@H]2N(C/C=C\c2ccccc2)C=N1`: the activity, negative = inhibition was 7.43% [at 11.4 µM].

With `COc1cc(Br)c(C(C)NC(=O)c2cccc(Br)c2)cc1OC` (stereo not given), the AC50 is 2.24 µM (active).

For the compound `Cc1nc(SC(C(=O)c2ccccc2)c2ccccc2)n[nH]1` (stereo not given), the AC50 was 2.51 µM (active).

On to `Oc1ccc(Cl)cc1C=Nc1cnc2ccccc2c1`, for which the activity, negative = inhibition is -4.43% [at 11.4 µM].

In the case of `c1ccc(SC(Sc2ccccc2)c2ccc3c(c2)OCO3)cc1`, the AC50 is 0.0316 µM (active).

With `O=C(Nc1nc(-c2ccccc2)cs1)c1cccc([N+](=O)[O-])c1`, the AC50 was 1.58 µM (active).

As to `CCCC/C=C/C(NC(=O)c1cccs1)c1ccccc1` (stereo not given), the AC50 was 1.58 µM (active).

Take `CCOC(=O)N/N=C1/C[C@@H](O)[C@@H](O)[C@@H]2[C@@H]3C(=O)N(Cc4ccccc4)C(=O)[C@H]3CC[C@@H]12`: the activity, negative = inhibition was 11.9% [at 11.4 µM].

In the case of `O=c1c(-c2cccs2)nc2cncnc2n1C1CC1`, the “activity, negative = inhibition” value is -26.9%.

Consider `COc1ccc(C(=O)/C=C2/c3ccccc3CC(C)(C)N2C)cc1`, for which the AC50 was 15.8 µM (active).

Consider `Cc1cc(C)cc(NC(=O)C/C(N)=N/O)c1`, for which the “activity, negative = inhibition” value is -15.2%.

Consider `CCOC(=O)Nc1ccc2c(c1)OCO2`, for which the half-maximal activity concentration (AC50) was 20 µM (active).

Consider `CC(=O)ON(C(C)=O)S(=O)(=O)c1ccc(Cl)cc1`, for which the “activity, negative = inhibition” value was 7.43%.

`CCCCOC(=O)c1cc2c(cn1)[nH]c1ccccc12`: the AC50 was 5.01 µM (active).

Consider `C/C(=N\Nc1nc(N)cc(Cl)n1)c1cccc([N+](=O)[O-])c1`, for which the “activity, negative = inhibition” value was 2.88%.

As to `COc1ccc(Oc2ncc3nc(-c4cccs4)c(=O)n(C)c3n2)cc1`, the “activity, negative = inhibition” value is -22.2%.

Regarding `C/C(CCN1CCCc2nc(C)c(C)cc21)=N\O[C@@H](C)CN1CCCCc2nc(C)c(C)cc21`, the activity, negative = inhibition was 9.26% [at 11.4 µM].

For `CC(C)NC(=O)N1CCCC2(CCN(S(=O)(=O)c3ccccc3)CC2)C1`, the “activity, negative = inhibition” value is -25%.

On to `O=C(O)/C=C1\NC(=O)c2ccccc21`, for which the “activity, negative = inhibition” value was -15.3%.

With `Cc1ccc(Nc2ccc(-n3ccnc3)nn2)cc1C`, the AC50 was 0.0501 µM (active).

As for `C/C(CCN1CCc2nc(-c3ccccc3)c(-c3ccccc3)cc2C1)=N\O[C@@H](C)c1cn([C@@H]2COC[C@@H]2O)nn1`, the “activity, negative = inhibition” value was 3.9% [at 11.4 µM].

Consider `COc1ccc(C(=O)NC(=S)NCc2ccccc2)cc1`, for which the AC50 was 5.01 µM (active).

For the compound `CCC(C)(C)n1nnnc1C(c1cc2cc3c(cc2[nH]c1=O)OCO3)N1CCCCC1` (stereo not given), the AC50 was 31.6 µM (active).

On to `O=C(Nc1cccc(-c2nc3ccccc3s2)c1)c1ccc2c(c1)OCO2`, for which the AC50 was 7.08 µM (active).

Take `COc1ccc(N2C(=O)CSC2c2cccc(F)c2)c(OC)c1` (stereo not given): the AC50 was 11.2 µM (active).

As for `O=C1N=C(N2CCC(Cc3ccccc3)CC2)S/C1=C/c1cn[nH]c1-c1ccccc1`, the AC50 is 3.55 µM (active).

For the compound `Cc1nc(N=Nc2cc(S(=O)(=O)O)ccc2S(=O)(=O)O)c(COP(=O)(O)O)c(C=O)c1O`, the “activity, negative = inhibition” value was -31.8%.

Take `Cc1c(Nc2ncccc2C(=O)O)cccc1C(F)(F)F`: the activity, negative = inhibition was -12.7% [at 25.6 µM].

Regarding `O=C(NCc1ccccc1)c1ccc2c(c1)C(=O)N(CC1CCCO1)C2=O` (stereo not given), the “activity, negative = inhibition” value was -23.3%.

Regarding `CCOc1ccc(/C=C2\C(=O)c3ccccc3OC2c2ccccc2)cc1` (stereo not given), the AC50 is 1.12 µM (active).

Consider `CCOC(=O)C1CCCN(S(=O)(=O)c2ccccc2)C1` (stereo not given), for which the AC50 is 4.47 µM (active).

`Cc1nn(C(C)C(=O)N2CCc3ccccc32)c(C)c1[N+](=O)[O-]` (stereo not given): the AC50 was 11.2 µM (active).

Consider `COc1ccccc1CN1CCC2(CC1)CCN(C(=O)c1c(C)noc1C)CC2`, for which the “activity, negative = inhibition” value was 41.5%.

For the compound `O=C1C2[C@@H](c3ccccc3)N[C@@H](c3ccccc3)C1[C@H](c1ccccc1)N[C@H]2c1ccccc1`, the activity, negative = inhibition is -2.21% [at 11.4 µM].

As to `O=C(c1cnc(-c2ccccc2)s1)c1ccc(Cl)cc1Cl`, the AC50 is 2.24 µM (active).

As for `CC1CCN(CC(=O)Nc2cccc([N+](=O)[O-])c2)CC1`, the AC50 was 4.47 µM (active).

On to `O=C(O)C1=C/C(=C(/c2ccccc2)c2cc(C(=O)O)c(O)c3ccccc23)c2ccccc2C1=O`, for which the activity, negative = inhibition is 29% [at 11.4 µM] and -20.5% [at 11.4 µM].

Take `Cc1c(NC(=O)CSc2nnc3c4ccccc4n(CCc4ccccc4)c3n2)c(=O)n(-c2ccccc2)n1C`: the AC50 was 25.1 µM (active).

For `Cc1ccc(OCCCOc2cccc3cccnc23)cc1C`, the AC50 was 1.12 µM (active).

For `O=C(NNC(=O)C1CC(c2cccnc2)=NO1)Nc1cccc(F)c1` (stereo not given), the AC50 result was “inactive”.

Turning to `CCc1ccc(N(C(=O)c2ccoc2C)C(C(=O)NC2CCCC2)c2ccc(OC)cc2)cc1` (stereo not given), the AC50 was 14.1 µM (active).

Regarding `CC(=O)c1sc(N)c(C(=O)OC(C)C)c1C`, the AC50 was 1.58 µM (active).

Consider `Cc1cccc(-n2nnc3cnn(C)c3c2=O)c1`, for which the “activity, negative = inhibition” value is -24.5%.

Take `CCOc1ccc(NC(=S)NC(=O)/C=C/c2ccc(OC)c(OC)c2)c([N+](=O)[O-])c1`: the “activity, negative = inhibition” value was -44.3%.

Turning to `CO[C@H]1COC(=O)[C@H](C)COC(=O)C/C=C\[C@@H](C)[C@H](OC)COC(=O)C/C=C\[C@@H]1C`, the activity, negative = inhibition was -42.3% [at 11.4 µM].

Take `Cc1ccc(NC(=O)/C(=C/c2cccc([N+](=O)[O-])c2)NC(=O)C2CCCCC2)c(C)c1`: the “activity, negative = inhibition” value is -19.8%.

Turning to `Cc1nc2cncnc2n(C2CC2)c1=O`, the AC50 was 3.98 µM (active).

On to `Cc1c(C(=O)NN2CCN(C)CC2)cccc1[N+](=O)[O-]`, for which the “activity, negative = inhibition” value was 12.7%.

`CCOc1ccc(N/N=C(/C#N)C(N)=O)cc1`: the half-maximal activity concentration (AC50) is 4.47 µM (active).

As to `CCCCn1c(NCc2ccccc2NS(=O)(=O)c2ccc(C)cc2)nc2ccccc21`, the AC50 was 1.26 µM (active).

For `Nc1nc(SC/C=C\c2ccccc2)c2[nH]cnc2n1`, the AC50 was 1.58 µM (active).

Consider `O=C(CCC1CCCCC1)Nc1c2c(nn1-c1ccc(F)cc1)CS(=O)(=O)C2`, for which the concentration at half-maximal activity (AC50) was 15.8 µM (active).

For the compound `Nc1nonc1-c1noc(CCCN2C(=O)c3ccccc3C2=O)n1`, the AC50 was 3.98 µM (active).

As to `C[C@@]1(C(NC(=O)c2ccc(-c3ccccc3)cc2)c2ccc(Cl)cc2)C[C@H]1C1CCCCC1` (stereo not given in full), the AC50 entry is “inactive”.

With `S=C(Nc1ccc2c(c1)Cc1ccccc1-2)Nc1ccc2c(c1)Cc1ccccc1-2`, the activity, negative = inhibition is -8.36% [at 11.4 µM].

On to `Cc1c(Cl)c([N+](=O)[O-])nn1Cc1ccc(C(=O)N/N=C\c2cccc(Br)c2)o1`, for which the AC50 was 1.12 µM (active).

Turning to `c1ccc2c(c1)c1ccccc1n2Cn1c2ccccc2c2ccccc21`, the AC50 was 0.398 µM (active).

Take `CCNc1ncc2nc(-c3cccs3)c(=O)n(C)c2n1`: the “activity, negative = inhibition” value was 2.33%.

In the case of `CC1(C)OC[C@@H]2O[C@H](n3cnc4c(N)nc(Cl)nc43)[C@@H](OS(C)(=O)=O)[C@@H]2O1`, the activity, negative = inhibition was 8% [at 11.4 µM].

As to `COC(=O)C1CSC(C(=O)OC)N1C(=O)Nc1ccccc1` (stereo not given), the AC50 is 10 µM (active).

With `CC(C)CN1CCCC2(CCN(C(=O)c3cnccn3)CC2)C1`, the “activity, negative = inhibition” value is -12.2%.

For the compound `CC1CCN(C(=O)C2CCN(S(=O)(=O)c3cccc4nonc34)CC2)CC1`, the AC50 was 11.2 µM (active).

With `Cn1ncc([N+](=O)[O-])c1C(=O)N1CCOCC1`, the “activity, negative = inhibition” value is -1.66%.

As to `CCCCNC(=S)NNC(=O)c1sccc1C`, the AC50 is 0.794 µM (active).

With `NC(=O)OCC(COC(N)=O)c1ccccc1`, the “activity, negative = inhibition” value was -44.6%.

Take `C[C@@]1(CCOCc2ccccc2)NC(=O)NC1=O`: the activity, negative = inhibition was 0.432% [at 11.4 µM].

For the compound `COc1ccc(OC)c(-c2cc(C(=O)O)c3cc4ccccc4cc3n2)c1`, the activity, negative = inhibition is 2.46% [at 11.4 µM].

As to `O=C(c1ccco1)N1CCC2(CC1)CCN(c1ccccc1)CC2`, the “activity, negative = inhibition” value was -29.3%.

As for `O=C(O)C12CC3(C(=O)O)CC(C(=O)O)(CC(C(=O)O)(C1)C3=O)C2=O`, the activity, negative = inhibition is -11.5% [at 11.4 µM].

With `O=C(c1ccco1)N1CCC2(CCN(Cc3nccs3)CC2)CC1`, the “activity, negative = inhibition” value is -1.61%.

For the compound `c1ccc2c(CC3NCCN3)cccc2c1`, the activity, negative = inhibition was 28.8% [at 11.4 µM].

`CNCCNS(=O)(=O)c1cccc2cnccc12`: the “activity, negative = inhibition” value is -28.3%.

With `C[N+]1(CCC[N+]2(C)C[C@H]3[C@H](C2)[C@H]2C=C[C@@H]3CC2)CCOCC1` (stereo not given in full), the “activity, negative = inhibition” value is -6.43% [at 11.4 µM].

With `O=c1c(-c2cccc(F)c2)nc2cncnc2n1C1CC1`, the “activity, negative = inhibition” value is -28.1%.

On to `CCN1C(=O)[C@H]2[C@H]3[C@H](O)[C@H](O)C/C(=N/NC(=O)OCc4ccccc4)[C@@H]3CC[C@@H]2C1=O`, for which the activity, negative = inhibition was 36.5% [at 11.4 µM].

On to `O=C(CC(c1ccccc1)c1ccccc1)NCC1CCCO1` (stereo not given), for which the AC50 is 14.1 µM (active).

On to `CO[C@H]1COC(=O)[C@H]2CCCN2C(=O)[C@@H](C)COC(=O)C/C=C\[C@@H]1C`, for which the activity, negative = inhibition was 43.2% [at 11.4 µM].

On to `COc1ccccc1NC(=O)C1=C(C)Nc2nc(-c3ccc(N(C)C)cc3)nn2C1c1ccncc1` (stereo not given), for which the AC50 was 14.1 µM (active).

Regarding `CCc1cc2c(nc1CC)CCN(CC/C(C)=N/O[C@@H]1O[C@H](COC(C)=O)[C@H](OC(C)=O)[C@H](OC(C)=O)[C@H]1OC(C)=O)C2`, the activity, negative = inhibition is 6.45% [at 11.4 µM].

Consider `COC(=O)[C@@]1(Cc2ccccc2)[C@H]2c3cc(C(=O)N4CCCC4)n(CCc4ccccn4)c3C[C@H]2CN1C(=O)c1ccccc1`, for which the AC50 was 25.1 µM (active).

In the case of `O=C(NC1CCCC1)C1CC(c2ccc(F)cc2)=NO1` (stereo not given), the AC50 was 10 µM (active).

On to `CC(=O)OC[C@H]1O[C@@H](O/N=C\[C@@H](C)[C@H](OCc2ccccc2)C(C)C)[C@H](OC(C)=O)[C@@H](OC(C)=O)[C@H]1OC(C)=O`, for which the activity, negative = inhibition was 12.9% [at 11.4 µM].

As for `CN1CCC(n2[nH]c(-c3ccccc3)c(Cc3ccccc3)c2=O)CC1`, the activity, negative = inhibition was -29.5% [at 11.4 µM].

On to `Cc1cccc2cc(CN(Cc3ccccc3)C(=O)c3cccc(F)c3)c(Cl)nc12`, for which the AC50 is 2.82 µM (active).

The values above are taken from PubChem BioAssay AID1851 (National Center for Advancing Translational Sciences (NCATS), 2009).
